# Results published in PubChem BioAssay (Tox21).
# Values joined by “and” are separate entries in the source; they are usually repeats but may differ in a detail not shown here. Equal entries are not always repeated. Records with an inconclusive call do not appear. Entries that show only a call come without a potency. Active and inactive are the calls of the source. Calls come from the whole dose curve; as a rule, active = well fitted inhibition curve with a large enough effect in the signal ratio in the repeat runs (not every such curve was filed as active); inconclusive = weak or mixed curves, or effect the other way; inactive = no such curve, though single readings can be large or run the other way; the % refers to the signal ratio.
# Target: Glucocorticoid receptor (Homo sapiens) (UniProt P04150)
# Assay: qHTS assay to identify small molecule antagonists of the glucocorticoid receptor (GR) signaling pathway (AID 720692)
# Conditions: GR-bla HeLa, beta-lactamase FRET ratio, dexamethasone-stimulated, 18 h; series mostly up to 58.5 µM
# Description: U.S. Tox21 Program National Center for Advancing Translational Sciences [NCATS] NIH Chemical Genomics Center [NCGC] U.S. Environmental Protection Agency [EPA] National Institutes of Environmental Health Sciences [NIEHS] National Toxicology Program [NTP] U.S. Food and Drug Administration [FDA] Tox21 Assay Overview: The Glucocorticoid receptor (GR) is one of the members of the nuclear receptor family of ligand-dependent transcription factors. GR plays a critical role in carbohydrate, protein and lipid metabolisms and programmed cell death. CellSensor GR-bla HeLa cell line (Invitrogen) contains a beta-lactamase reporter gene under the control of the glucocorticoid response element stably integrated into HeLa cells, a cervical cancer cell line that expresses glucocorticoid receptor. The activation of the reporter gene under culture conditions can be detected by fluorescence intensity. This cell line has been used to screen the Tox21 10K compound library and to identify the compounds that inhibit the GR signaling.
# Tox21 Assay Protocol Summary: The GR-bla HeLa cells were dispensed at 1500 cells/5 ul/well in 1536-well black wall/clear bottom plates using a Multidrop Combi (ThermoFisher Scientific, Waltham, MA) dispenser. After the assay plates were incubated at a 37 C/5% CO2 incubator for 4 hours, 23 nL of compounds dissolved in DMSO, positive controls or DMSO only was transferred to the assay plate by a pintool station (Kalypsys, San Diego, CA), followed by addition of 1 uL of dexamethasone (5 nM, final concentration in the well). The plates were incubated at 37 C for 18 hours. After 1 uL of LiveBLAzerTM B/G FRET substrate was added using a Flying Reagent Dispenser (Aurora Discovery, San Diego, CA), the plates were incubated at room temperature for 2 hours, and fluorescence intensity was measured by an Envision plate reader (PerkinElmer, Shelton, CT).
# Potency is the fitted concentration of half-maximal effect.
# Sequence of Glucocorticoid receptor (Homo sapiens) (P04150 whole entry, looked up): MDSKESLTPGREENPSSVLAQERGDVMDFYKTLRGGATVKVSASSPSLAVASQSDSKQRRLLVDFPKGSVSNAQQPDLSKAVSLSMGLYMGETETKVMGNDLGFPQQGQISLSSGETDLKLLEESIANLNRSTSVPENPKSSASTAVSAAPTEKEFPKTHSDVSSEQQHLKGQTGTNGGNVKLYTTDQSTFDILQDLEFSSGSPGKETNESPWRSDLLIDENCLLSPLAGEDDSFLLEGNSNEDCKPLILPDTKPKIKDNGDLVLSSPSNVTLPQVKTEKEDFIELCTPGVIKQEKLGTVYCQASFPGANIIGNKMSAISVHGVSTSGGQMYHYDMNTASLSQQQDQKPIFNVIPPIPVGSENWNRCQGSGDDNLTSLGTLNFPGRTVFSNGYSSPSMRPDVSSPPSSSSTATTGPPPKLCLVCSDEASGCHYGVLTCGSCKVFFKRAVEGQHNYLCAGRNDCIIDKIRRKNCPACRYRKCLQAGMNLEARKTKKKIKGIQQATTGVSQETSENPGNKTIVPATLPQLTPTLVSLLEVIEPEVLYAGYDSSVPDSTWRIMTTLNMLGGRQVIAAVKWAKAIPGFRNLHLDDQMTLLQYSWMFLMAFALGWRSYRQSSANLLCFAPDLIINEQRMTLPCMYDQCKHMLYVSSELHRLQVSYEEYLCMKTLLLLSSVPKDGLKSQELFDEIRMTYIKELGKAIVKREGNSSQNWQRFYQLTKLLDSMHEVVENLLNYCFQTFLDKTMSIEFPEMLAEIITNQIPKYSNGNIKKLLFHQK
row,Structure (SMILES),Potency
1,CC(C)(C)[C@@H](O)[C@@H](Cc1ccc(Cl)cc1)n1cncn1,inactive
2,O=C(O)c1ccc2c(c1)C(=O)OC2=O,inactive
3,O=C(O)c1ccccc1C(c1ccc(O)cc1)c1ccc(O)cc1,inactive
4,O=C(O)CCCCCCCCCCC(=O)O,inactive
5,CCCCCOC(C)=O,inactive
6,C[Si](O[Si](C)(C)C)O[Si](C)(C)C,inactive
7,CCCCCC1=CCCC1=O,inactive
8,CCCCC(CC)CO (stereo not given),inactive
9,NNc1nncc2ccccc12,inactive
10,CCCCC(CC)COC(=O)CS (stereo not given),inactive
11,CSCCC=O,inactive
12,O=[N+]([O-])c1ccc(/C=C/c2ccc([N+](=O)[O-])cc2S(=O)(=O)O)c(S(=O)(=O)O)c1,inactive
13,COc1cc(Cc2cnc(N)nc2N)cc(OC)c1OC,inactive
14,CC(=O)CC(=O)Nc1ccccc1C,inactive
15,CCCCCCOCCO,inactive
16,COc1ccc(Nc2ccccc2)c(C)c1,inactive
17,CCC(O)OC(O)CC (stereo not given),inactive
18,COCCCOc1ccnc(CS(=O)c2nc3ccccc3[nH]2)c1C (stereo not given),inactive
19,O=C(O)c1cc(C(=O)O)cc(S(=O)(=O)O)c1,inactive
20,CCCCC(CC)COC(=O)CCCCC(=O)OCC(CC)CCCC (stereo not given),inactive

row,Structure (SMILES),Potency
1,Fc1ccc(Br)cc1,inactive
2,Cc1ccc2oc(=O)ccc2c1,inactive
3,C/C=C1/CC2C=CC1C2 (stereo not given),inactive
4,CCCCCCCCC/C=C/CC1CC(=O)OC1=O (stereo not given),49 µM (active)
5,CCCC(C)=O,inactive
6,CCCCC(CC)COC(=O)C(C#N)=C(c1ccccc1)c1ccccc1 (stereo not given),inactive
7,COS(C)(=O)=O,inactive
8,CC(O)COCC(C)O (stereo not given),inactive
9,O=C(CC(C(=O)OC1CCCCC1)S(=O)(=O)O)OC1CCCCC1 (stereo not given),inactive
10,CN(C)CCCN,inactive
11,O=C(O)c1ccc(C(=O)O)cc1,inactive
12,CC(C)(N)CO,inactive
13,FC(F)(F)c1ccc(Cl)c(Cl)c1,inactive
14,O=P(OC(CCl)CCl)(OC(CCl)CCl)OC(CCl)CCl,21.8 µM (active) and 30.9 µM (active)
15,CC(=O)Nc1ccccc1,inactive
16,CCCCCC/C(C=O)=C\c1ccccc1,inactive
17,Cc1ccc(S(N)(=O)=O)cc1,inactive
18,O=C1CCC(N2C(=O)c3ccccc3C2=O)C(=O)N1 (stereo not given),inactive
19,ON=C1CCCCC1,inactive
20,CN(C)CCC(c1ccccc1)c1ccccn1 (stereo not given),inactive
